Among the test systems are SR leukemia; RPMI-8226 leukemia; OVCAR-8 ovarian; OVCAR-5 ovarian; OVCAR-4 ovarian; SK-OV-3 ovarian; IGROV1 ovarian; OVCAR-3 ovarian; HS 578T breast; NCI/ADR-RES ovarian; T-47D breast; BT-549 breast; MDA-MB-435 melanoma; SW-620 colon; MCF7 breast; HCT-116 colon; HCC-2998 colon; KM12 colon.
What all share (assay): NCI-60 one-dose screen, 48 h (100 = growth as untreated, 0 = no growth, -100 = all killed)
Holding throughout (details): 10 µM unless noted

This is part of a sample that, as a whole, favours compounds with a hit. Of some 83,000 tested, about 20% had one in any assay.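 Method: cells in 96-well plates; compound added at one concentration; 48 h incubation; percent growth measured; values under 10 scored active.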 Unmarked numbers belong to inactive results. Active and inactive are the calls of the source.

On to `N#C/C(=C\c1ccc(Cl)cc1Cl)C(N)=O`, for which the growth with SR leukemia was 80.5%; with RPMI-8226 leukemia it was 111%; in the experiment on OVCAR-8 ovarian, 106%; in the experiment on OVCAR-5 ovarian, 99.7%; in the experiment with OVCAR-4 ovarian, 107%; in the experiment with SK-OV-3 ovarian, 107%. In addition, the growth in the experiment with IGROV1 ovarian is 102%; in the experiment on OVCAR-3 ovarian it was 109%; in the experiment with HS 578T breast, 99%; in the experiment on NCI/ADR-RES ovarian, 107%; in the experiment on T-47D breast, 93.7%; in the experiment on BT-549 breast it was 102%. For the same molecule, the growth in the experiment with MDA-MB-435 melanoma was 98.5%; with SW-620 colon, 88.3%; with MCF7 breast it was 76.2%; in the experiment on HCT-116 colon, 74%; in the experiment with HCC-2998 colon, 103%; with KM12 colon, 103%.
`Cc1ccc(NC(=O)c2cccc(CN3CCN(C)CC3)c2)cc1Oc1ccc(-c2[nH]nc3ncnc(N)c23)cc1`: the growth was 6.56% (active) in the experiment on SR leukemia; 48.7% with RPMI-8226 leukemia; 83.1% in the experiment with OVCAR-8 ovarian; 80.8% with OVCAR-5 ovarian; 81.9% in the experiment with OVCAR-4 ovarian; 78.8% in the experiment with SK-OV-3 ovarian. Besides, the growth is 63.3% in the experiment with IGROV1 ovarian; 79.6% in the experiment on OVCAR-3 ovarian; 64.2% with HS 578T breast; 101% with NCI/ADR-RES ovarian; 82.6% in the experiment on T-47D breast; 95.8% with BT-549 breast. The growth in the experiment on MDA-MB-435 melanoma is 56.3%; with SW-620 colon, 48.6%; with MCF7 breast it was 41.4%; with HCT-116 colon, 57.4%; in the experiment on HCC-2998 colon, 99.4%; in the experiment with KM12 colon it was 37.4%.
As for `CN(c1ccc(Br)cc1)S(=O)(=O)c1ccc(-c2cnc(C3CC3)o2)cc1`, the growth in the experiment on SR leukemia was 34.4%; in the experiment with RPMI-8226 leukemia, 15.9%; with OVCAR-8 ovarian it was 33.2%; in the experiment on OVCAR-5 ovarian it was 46.7%; in the experiment on OVCAR-4 ovarian it was 70.1%; in the experiment with SK-OV-3 ovarian, 73.7%. The growth with IGROV1 ovarian is 29.9%; with OVCAR-3 ovarian it was 23.7%; with HS 578T breast, 35.8%; in the experiment on NCI/ADR-RES ovarian, 2.5% (active); with T-47D breast it was 55.1%; in the experiment on BT-549 breast, 19.3%. In addition, the growth in the experiment with MDA-MB-435 melanoma was -12.1% (active); in the experiment with SW-620 colon, 27.9%; in the experiment on MCF7 breast it was 21.1%; in the experiment on HCT-116 colon it was 14.5%; in the experiment with HCC-2998 colon, 16.4%; in the experiment with KM12 colon, 23.2%.
With `Fc1ccc(-c2cc3nc(C(Cl)Cl)nc(-c4cccs4)n3n2)cc1`, the growth in the experiment on SR leukemia was 83.8%; with RPMI-8226 leukemia, -3.54% (active); in the experiment with OVCAR-8 ovarian it was 24%; with OVCAR-5 ovarian, 9.21% (active); with OVCAR-4 ovarian, 29.8%; in the experiment with SK-OV-3 ovarian, 32%. In addition, the growth is 61.2% in the experiment with IGROV1 ovarian; -26.2% (active) in the experiment with OVCAR-3 ovarian; -5.63% (active) with HS 578T breast; 5.56% (active) with NCI/ADR-RES ovarian; 25.2% in the experiment on T-47D breast; 92% in the experiment on BT-549 breast. For the same molecule, the growth was 14.3% in the experiment with MDA-MB-435 melanoma; 2.69% (active) in the experiment on SW-620 colon; 3.99% (active) in the experiment on MCF7 breast; -2.24% (active) in the experiment with HCT-116 colon; -61.5% (active) in the experiment on HCC-2998 colon; -30.5% (active) in the experiment on KM12 colon.
Consider `C/C=C/[C@@H]1C=C[C@@H]2C[C@H](C)CC[C@H]2[C@]1(C)/C(O)=C1/C(=O)[C@H](CO)N(C)C1=O`, for which the growth in the experiment with SR leukemia is 59.2%; with RPMI-8226 leukemia, 36.5%; in the experiment with OVCAR-8 ovarian it was 43.4%; in the experiment on OVCAR-5 ovarian, 118%; in the experiment with OVCAR-4 ovarian, 70.5%; in the experiment on SK-OV-3 ovarian it was 75%. The growth in the experiment on IGROV1 ovarian is 57.3%; in the experiment with OVCAR-3 ovarian, 49.1%; in the experiment with HS 578T breast, 67.9%; with NCI/ADR-RES ovarian, 6.87% (active); in the experiment on T-47D breast, 74.7%; with BT-549 breast, 75.2%. Further, the growth in the experiment with MDA-MB-435 melanoma is 74.8%; in the experiment with SW-620 colon, 52.5%; in the experiment with MCF7 breast, 68.3%; in the experiment with HCT-116 colon, 61.4%; in the experiment with KM12 colon it was 47.2%.
For the molecule `O=c1c2c(O)cccc2oc2c3c(cc(O)c12)O[C@H]1OC=C[C@@H]31`, the growth with SR leukemia was 42.6%; with RPMI-8226 leukemia, 93.7%; in the experiment on OVCAR-8 ovarian it was 87.8%; in the experiment on OVCAR-5 ovarian it was 110%; with OVCAR-4 ovarian it was 94.5%; with SK-OV-3 ovarian, 78.9%. For the same molecule, the growth with IGROV1 ovarian was 77.4%; in the experiment with OVCAR-3 ovarian, 106%; in the experiment with HS 578T breast it was 94.9%; with NCI/ADR-RES ovarian, 87.9%; with T-47D breast, 57.4%; with BT-549 breast, 95.2%. Moreover, the growth with MDA-MB-435 melanoma is 83.3%; in the experiment with SW-620 colon, 78.1%; with MCF7 breast it was 8.3% (active); in the experiment with HCT-116 colon it was 86.6%; in the experiment on HCC-2998 colon, 63.8%; in the experiment with KM12 colon, 82.4%.
Consider `Cn1c(SC(C(=O)Nc2ccc(F)cc2)c2ccccc2)nc2ccccc2c1=O` (stereo not drawn), for which the growth is 96.9% in the experiment with SR leukemia; 98.4% in the experiment on RPMI-8226 leukemia; 99.7% in the experiment with OVCAR-8 ovarian; 111% in the experiment with OVCAR-5 ovarian; 102% with OVCAR-4 ovarian; 109% with SK-OV-3 ovarian. Moreover, the growth was 102% in the experiment on IGROV1 ovarian; 114% with OVCAR-3 ovarian; 98.8% in the experiment on HS 578T breast; 109% in the experiment on NCI/ADR-RES ovarian; 96% in the experiment with T-47D breast; 102% in the experiment with BT-549 breast. Further, the growth with MDA-MB-435 melanoma was 101%; in the experiment with SW-620 colon, 105%; in the experiment on MCF7 breast, 90.9%; with HCT-116 colon, 95.3%; in the experiment on HCC-2998 colon, 98.3%; in the experiment on KM12 colon, 112%.
As to `CCCCCCNC(=O)Oc1ccc(/C(=C(\C)c2ccc(OC)cc2)c2ccc(OCCN(C)C)cc2)cc1`, the growth in the experiment with SR leukemia is 13.1%; in the experiment on RPMI-8226 leukemia, 19.4%; in the experiment on OVCAR-8 ovarian it was 86.4%; in the experiment with OVCAR-5 ovarian, 86.8%; in the experiment with OVCAR-4 ovarian, 90.9%; in the experiment on SK-OV-3 ovarian, 103%. Moreover, the growth was 68.4% with IGROV1 ovarian; 91.3% in the experiment on OVCAR-3 ovarian; 83.2% with HS 578T breast; 74.8% in the experiment with NCI/ADR-RES ovarian; 68.1% in the experiment on T-47D breast; 85.1% in the experiment on BT-549 breast. Further, the growth is 87.7% in the experiment on MDA-MB-435 melanoma; 83.6% in the experiment on SW-620 colon; 23.6% in the experiment with MCF7 breast; 37.2% in the experiment on HCT-116 colon; 88.3% with HCC-2998 colon; 99.2% in the experiment with KM12 colon.
